Shown are actives, neighbours in structure and some others; about 11% of the full set was active somewhere.
NIH3T3 tox: NIH 3T3 cell cytotoxicity | NIH 3T3 viability, CellTiter-Glo ATP luminescence, 48-72 h | Potency, µM (doses to about 96.7 µM), inactives show top-dose activity change, negative = cytotoxicity, actives largely listed as inhibitors | hit rate 4.3% among 94,000 | AID 1345082; note: nearly all actives have a fitted effect of over 55% in size
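First NIH 3T3 cells are plated at 400 cells/well; next compound is pinned in; then plates incubate 48 or 72 hr at 37 °C; finally CellTiter-Glo is added and luminescence read after 10 min.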
HEK cytotox: cytotoxic compounds in HEK 293 cells | HEK 293 viability, ATP luminescence (CellTiter-Glo), 48-72 h | AID 1345083 | Potency, µM (highest dose often 115 µM), for inactives: at the highest dose activity change, negative = cytotoxicity, usual class: inhibitors | hit rate 6.6% among 94,000; note: nearly all actives have a fitted effect of over 60% in size
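qHTS cytotoxicity; HEK 293, 250 cells/well; compound pinned; 48 or 72 hr, 37 degree Celsius, 5% CO2, 95% humidity; CellTiter-Glo, 10 min RT; luminescence (ATP).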
Luciferase inh: inhibitors of firefly (Photinus pyralis) luciferase | hit rate 2.5% among 76,000 | AID 1347043 | Potency, µM (doses to about 115 µM), hits mostly inhibitors | P08659 | purified P. pyralis luciferase, luminescence, biochemical; note: nearly all actives have a fitted effect of over 65% in size
Target sequence (P08659 whole entry, looked up): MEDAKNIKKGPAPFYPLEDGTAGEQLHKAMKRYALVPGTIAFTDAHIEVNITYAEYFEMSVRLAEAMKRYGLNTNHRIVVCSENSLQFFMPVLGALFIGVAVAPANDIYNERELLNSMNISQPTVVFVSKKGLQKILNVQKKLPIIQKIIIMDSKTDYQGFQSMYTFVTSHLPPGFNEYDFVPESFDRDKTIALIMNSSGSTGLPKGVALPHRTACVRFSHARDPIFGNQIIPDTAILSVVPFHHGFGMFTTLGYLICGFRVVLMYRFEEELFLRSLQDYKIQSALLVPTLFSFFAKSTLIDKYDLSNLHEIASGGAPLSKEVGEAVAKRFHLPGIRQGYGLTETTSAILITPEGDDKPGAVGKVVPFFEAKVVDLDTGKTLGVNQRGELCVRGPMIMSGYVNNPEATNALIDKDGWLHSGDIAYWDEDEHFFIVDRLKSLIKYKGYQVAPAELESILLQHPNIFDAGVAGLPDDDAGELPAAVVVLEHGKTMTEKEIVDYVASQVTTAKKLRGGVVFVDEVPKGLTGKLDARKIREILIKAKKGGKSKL
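Purified P. pyralis luciferase (10nM final) in 50mM Tris acetate pH 7.5, 10mM Mg acetate, 0.01% Tween-20, 0.05% BSA with 10uM D-luciferin and 10uM ATP. Compounds titrated qHTS. Luminescence imaged on CCD.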
NPR1 antag: human Npr1 receptor antagonism; P16066; HEK293 hNpr1 GloSensor cGMP, ANP-stimulated luminescence; Potency, µM (highest dose often 46.3 µM), inactives show at the highest dose activity change, negative = inhibition, actives largely listed as inhibitors; hit rate 1.6% among 76,000; calls by dose curve; note: nearly all actives have a fitted effect of over 60% in size
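Compound pre-incubated 30 min at room temperature on GloSensor-loaded HEK293 cells stably carrying hNpr1 and the pGS-40F cGMP biosensor. Stimulation uses hNppA at 0.1 nM final; luminescence is taken at baseline and 20 min post-agonist.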
The depositor's hits bear a star; ! = repeats disagree; [ ] = dose if it differs, or a comment. Unless noted, calls come from the whole dose curve; as a rule, active = well fitted curve in the direction sought with a large enough effect; inconclusive = small, poorly fitted or top-dose-only effect, or another doubt; inactive = no such curve, though single readings can be large; an effect the other way counts as inactive or inconclusive. % is set by controls: 0 for no effect and ±100 for the full control effect; potency is the fitted concentration of half-maximal effect.

Screening CC(=O)NC1(C)CCCN(Cc2cccc(Nc3cccc(C#N)c3)c2)C1 (centres undefined) returned NIH3T3 tox inconclusive, HEK cytotox inconclusive, Luciferase inh inactive and NPR1 antag inconclusive.
Screening CNC(=O)[C@H]1C[C@]2(CCCCN(C)C2=O)N(C(=O)C2CC2)[C@H]1c1ccco1 returned NIH3T3 tox inconclusive and HEK cytotox inactive.
O=C(NCc1ccccc1Cl)c1ccc2nnc(C3CCOCC3)n2c1 was read as NIH3T3 tox -38% and HEK cytotox -2%.
`O=C(Nc1cccnc1)[C@@H]1C[C@@H](c2ccc(F)cc2)N(CCOc2ccccc2)C1` gave NIH3T3 tox 89µM*, HEK cytotox inconclusive, Luciferase inh inactive and NPR1 antag inconclusive.
`CC(C)(C)c1ccnc(N[C@H]2CO[C@H]3[C@@H]2OC[C@@H]3NC(=O)NCc2ccccc2)n1` gave NIH3T3 tox inconclusive, HEK cytotox 89µM*, Luciferase inh inactive and NPR1 antag -23%[70.6 µM].
For CN1C[C@H](C(=O)NCc2ccncc2)C[C@H]1c1cccc(C(F)(F)F)c1 the results were NIH3T3 tox -27%[138 µM], HEK cytotox inconclusive, Luciferase inh inactive and NPR1 antag -14%[70.6 µM].
For CC(=O)NC1CCCN(c2ccc3nnc(-c4ccccc4)n3n2)C1 (centres undefined) the results were NIH3T3 tox -25% and HEK cytotox -13%.
CS(=O)(=O)c1ccc(CN2C[C@@H]3C[C@H]2C(=O)N(Cc2ccc(OC(F)(F)F)cc2)c2ccccc2O3)cc1 was read as NIH3T3 tox 32µM*, HEK cytotox 32µM*, Luciferase inh inactive and NPR1 antag -28%.
`CSc1ccc(NC(=O)c2cc3c(N4CCSCC4)nc(C)cn3n2)cc1` gave NIH3T3 tox inconclusive, HEK cytotox inconclusive, Luciferase inh inactive and NPR1 antag -17%.
For COC(=O)c1ccc2nc(C[C@@H]3C[C@@H](C(C)C)[C@H](CNCc4ccccc4F)C=C3C)[nH]c2c1 the results were NIH3T3 tox 22µM*, HEK cytotox inconclusive, Luciferase inh inactive and NPR1 antag 4%.
`CC1=C[C@@H](CNC(=O)Cn2cnnn2)[C@H](C(C)C)C[C@H]1Cc1nc2ccc(C)cc2[nH]1` gave NIH3T3 tox inconclusive, HEK cytotox 89µM*, Luciferase inh inactive and NPR1 antag -23%[70.6 µM].
For Cc1cccc(-c2nc(Cn3c(-c4ccccc4)nc(C)c(CCO)c3=O)c(C)o2)c1 the results were NIH3T3 tox inconclusive, HEK cytotox 79µM*, Luciferase inh inactive and NPR1 antag -26%.
Screening CCN1c2cc(C(=O)Nc3cccc(C)c3)ccc2C(=O)N2CCCCCC21 (centres undefined) returned NIH3T3 tox inconclusive, HEK cytotox inconclusive, Luciferase inh inactive and NPR1 antag -2%.
`COc1cc(F)ccc1-c1nccc2c(=O)cc(N(C)C3CCOCC3)oc12` gave NIH3T3 tox inconclusive, HEK cytotox -32%[172 µM], Luciferase inh inactive and NPR1 antag 6%[70.6 µM].
Screening COc1cccc(C(=O)NC2CCCN(Cc3ccc(-c4cc(C)cc(C)c4)cc3)C2)c1 (centres undefined) returned NIH3T3 tox 40µM* and HEK cytotox inconclusive.
Screening COc1ccc(CCNC(=O)c2nc3cccnc3n(CC(C)C)c2=O)cc1 returned NIH3T3 tox 45µM* and HEK cytotox inconclusive.
Screening COc1ccc2nc(C[C@@H]3C[C@@H](C(C)C)[C@H](CNCc4ccccc4)C=C3C)[nH]c2c1 returned NIH3T3 tox 50µM*, HEK cytotox 45µM*, Luciferase inh inactive and NPR1 antag -18%[70.6 µM].
Fc1cccc(NC2CCCN(Cc3cccn3-c3nccs3)C2)c1 (centres undefined) was read as NIH3T3 tox inconclusive, HEK cytotox 45µM*, Luciferase inh inactive and NPR1 antag -5%.
For CCOC(=O)[C@@H]1CN(C(=O)OCC(C)C)[C@H]2c3ccc(OC)cc3O[C@@H]12 the results were NIH3T3 tox 40µM* and HEK cytotox -27%.
`COc1ccc(-c2cccc(C(=O)N3CCN(C(=O)c4ccc(C)cc4)CC3)c2)nn1` gave NIH3T3 tox -23% and HEK cytotox inconclusive.
`O=C1COc2ccc(-c3ccsc3)nc2CN1Cc1ccccc1` gave NIH3T3 tox inconclusive, HEK cytotox 100µM*, Luciferase inh inactive and NPR1 antag -25%[70.6 µM].
`C#CCNC(=O)c1cc(-c2ccc(OC)cc2)nc2c1cnn2C` gave NIH3T3 tox 50µM* and HEK cytotox inconclusive.
Screening Cc1noc(-c2cn(C3CCN(C(=O)c4ccc5[nH]ccc5c4)CC3)nn2)n1 returned NIH3T3 tox -24%, HEK cytotox -2%, Luciferase inh inactive and NPR1 antag 0%.
CNC(=O)c1cc(C2CC2)nc2onc(C3CCN(C(=O)c4ccc(F)cc4)CC3)c12 was read as NIH3T3 tox inconclusive and HEK cytotox -14%.
`CC1=C[C@@H](CNC(=O)c2cnccn2)[C@H](C(C)C)C[C@H]1Cc1nc2ccccc2n1C` gave NIH3T3 tox inconclusive, HEK cytotox inconclusive, Luciferase inh inactive and NPR1 antag inconclusive.
Screening Cc1nn(-c2ccccc2)c2c1C(C(C)C)N(C1CN([S+](=O)([O-])C(C)C)C1)C2=O (centres undefined) returned NIH3T3 tox -19% and HEK cytotox -13%.
c1cncc(Nc2cc3c(cn2)CN(CC2CCOCC2)CCN3)c1 was read as NIH3T3 tox inconclusive, HEK cytotox -26%[172 µM], Luciferase inh inconclusive and NPR1 antag 3%[70.6 µM].
`O=C(Nc1ccc(Oc2ccccc2)cc1)O[C@@H]1CO[C@H]2[C@@H]1OC[C@@H]2NC(=O)c1ccccn1` gave NIH3T3 tox inconclusive, HEK cytotox inconclusive, Luciferase inh inconclusive and NPR1 antag 11µM*.
For CCc1ccc(NC(=O)Cn2c(-c3ccc(Cl)cc3)nc(C)c(CCO)c2=O)cc1 the results were NIH3T3 tox 45µM*, HEK cytotox 40µM*, Luciferase inh inactive and NPR1 antag -4%.
CN1C[C@@H](NS(=O)(=O)c2ccccc2)C[C@H]1c1nc(-c2ccccn2)no1 was read as NIH3T3 tox inconclusive, HEK cytotox -27%[172 µM], Luciferase inh 22µM* and NPR1 antag -28%[70.6 µM].
For COc1ccccc1-c1noc(-c2nc(-c3ccncc3)no2)n1 the results were NIH3T3 tox 5%, HEK cytotox -2%, Luciferase inh inactive and NPR1 antag -5%.
For COCCNc1nccc(C2(c3ccccc3Cl)CCNCC2)n1 the results were NIH3T3 tox -20%, HEK cytotox inconclusive, Luciferase inh inactive and NPR1 antag 2%.
`COc1ccccc1NC(=O)Nc1ccc(-c2nnc3n2CCCC3)cc1` gave NIH3T3 tox -28%, HEK cytotox inconclusive, Luciferase inh inactive and NPR1 antag 5%.
For O=C(O)Cn1ccc2cc(OCCc3cccc(-c4ccc(Cl)cc4)c3)cnc21 the results were NIH3T3 tox inconclusive, HEK cytotox inconclusive, Luciferase inh inactive and NPR1 antag -5%[70.6 µM].

Screening results from PubChem BioAssay.
